# High-throughput results deposited in PubChem by National Center for Advancing Translational Sciences (NCATS).
# Compounds with a hit are over-represented: about 4.2% of the library has one in this group of screens.
# D1 antagonist – human D1 dopamine receptor antagonism; activity change, negative = inhibition, % at 10 µM; P21728; 3.2% of 360,000 active; HEK293 TREx D1 cells, calcium flux, dopamine EC80; hits give low values; in the data active = activity change below about -30%; note: % is set by controls: 0 for no effect and ±100 for the full control effect
# Target sequence (P21728 whole entry, looked up): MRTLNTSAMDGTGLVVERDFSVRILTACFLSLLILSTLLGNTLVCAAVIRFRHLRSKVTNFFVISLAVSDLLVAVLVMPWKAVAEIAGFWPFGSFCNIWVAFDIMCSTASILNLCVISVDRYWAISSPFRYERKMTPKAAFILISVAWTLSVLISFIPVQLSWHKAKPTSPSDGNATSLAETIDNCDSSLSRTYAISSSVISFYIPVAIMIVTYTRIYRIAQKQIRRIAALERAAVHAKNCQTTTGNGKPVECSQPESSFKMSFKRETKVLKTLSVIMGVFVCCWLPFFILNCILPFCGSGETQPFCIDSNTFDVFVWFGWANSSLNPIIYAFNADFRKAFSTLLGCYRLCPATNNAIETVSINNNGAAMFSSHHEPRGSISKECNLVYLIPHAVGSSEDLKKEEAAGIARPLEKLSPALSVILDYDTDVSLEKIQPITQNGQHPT
#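 After overnight tetracycline induction at 30 C, force-coupled D1 HEK293 cells took up a no-wash calcium dye at room temperature. Compounds were added and monitored 180 s, and the response to EC80 dopamine was then recorded.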
# D1 ag – agonists of human D1 dopamine receptor | 1% of 360,000 active | activation, % at 2 µM | HEK293 T-REx D1 cells, calcium flux, agonist mode | AID 504660 | P21728; in the data active = activation above about 30%; note: 0% is about no effect
#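 Inducible HEK293 T-REx D1 cells, force-coupled to calcium signalling, were plated at 4000 cells/well with tetracycline and held overnight at 30 C. After no-wash calcium dye loading, compound-evoked calcium rise over 180 s flagged agonists.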
# TRPV1 potentiator – human TRPV1 potentiation | Q8NER1 | TRPV1-expressing cells, Fluo-8 calcium influx, capsaicin EC20 potentiation | potentiation, % at 8.33 µM | 0.02% of 320,000 active | AID 540277; in the data active = potentiation above about 80%; inconclusive = between about 30% and that limit; note: 0% is about no effect
#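 TRPV1-expressing cells were cultured overnight at 35.5C and loaded with Fluo-8 calcium dye for 40 to 90 min at room temperature. After a 10 s baseline, compound was added and calcium influx was read kinetically for 3 min (ex 480/em 520 nm).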
# D1 PAM – potentiators of human D1 dopamine receptor. P21728. HEK293 TREx D1 cells, calcium flux, dopamine EC20 potentiation. potentiation, % at 10 µM. 0.036% of 360,000 active; in the data active = potentiation above about 30%; note: 0% is about no effect
# TRPV1 agonist – activates the human vanilloid receptor TRPV1; Q8NER1; TRPV1-expressing cells, Fluo-8 calcium influx, agonist mode; activation, % at 8.33 µM; 0.19% of 320,000 active; in the data active = activation above about 80%; inconclusive = between about 30% and that limit; note: 0% is about no effect
#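 TRPV1-expressing cells were cultured overnight at 35.5C and loaded with Fluo-8 calcium dye for 40 to 90 min at room temperature. After a 10 s baseline, compound was added and calcium influx was read kinetically for 3 min (ex 480/em 520 nm).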
# Numbers without * were called inactive; i = inactive; ? = inconclusive; · = no result given; ! = a repeat was not active.
SMILES,D1 antagonist,D1 ag,TRPV1 potentiator,D1 PAM,TRPV1 agonist
COC(=O)C(Cc1c[nH]c2ccccc12)NC(=O)COc1ccc(Cl)cc1Cl (stereo not given),-32*,4,0,0,?
N#CC1=C(Nc2ccccc2)SC=C(c2ccc(Cl)c(Cl)c2)N=C1N1CCOCC1,-60*,1,4,4,6
OC(CNCC1CCCO1)Cn1c2ccccc2c2ccccc21 (stereo not given),1,11,-2,-4,3
CCOc1ccccc1Nc1sc(C(=O)c2ccccc2)c(N)c1S(=O)(=O)c1ccc(C)cc1,13,15,·,2,·
CCc1ccccc1NC(=O)CSc1nc2ccccc2n1CC(=O)N(C)C,-12,2,5,-6,3
O/N=C(\c1ccc(Cl)cc1)c1cc2ccccc2o1,-16,32*,5,-3,1
Cc1cc(C)c(OCC(=O)Nc2ccccc2N2CCCCC2)c(C)c1,4,6,-12,1,22
COc1ccc(CNC(=O)c2cc3c(=O)n(Cc4ccco4)ccc3nc2C)c(OC)c1,-7,0,·,-5,·
COc1ccc(-c2nc3cc(NC(=O)Cc4ccc(Cl)cc4)ccc3o2)cc1OC,-15,-1,·,0,·
CCOc1ccccc1CNCc1c(C(=O)O)c(C)n(Cc2ccc(Cl)cc2)c1C,-67*,-1,·,0,·
O=S(=O)(NCCc1nnc2ccc(SCc3c(F)cccc3Cl)nn12)c1ccccc1,2,0,·,-1,·
CCC(=O)C1=C(c2ccc(Cl)cc2)N(C(=O)CC)n2c(C)nnc2S1,·,3,·,-3,·
CCN1CCN(c2ccc(S(=O)(=O)N3CCCCC3)cc2NC(=O)COc2ccc(Cl)cc2)CC1,-43*,0,-9,-5,23
COc1cc(O)c(C(CCN2CCN(c3ccccc3)CC2)c2cc(OC)c(OC)c(OC)c2)c(OC)c1 (stereo not given),-87*,4,-6,-12,-2
COc1ccc(S(=O)(=O)N(CC(=O)O)c2ccc(C)cc2)cc1,-50*,3,-2,3,2
O=S(=O)(Nc1ccc2c(c1)OCCO2)c1cccc(F)c1,2,6,14,-3,2
Cc1ccc(CN=c2c([N+](=O)[O-])nn(-c3cccc(Cl)c3)n2O)cc1,-34*,4,5,-5,-2
Cc1c(OC(=O)CNC(=O)OC(C)(C)C)ccc2c3c(c(=O)oc12)CCC3,-43*,4,-1,-10,-4
Cc1ccc(NC(=O)c2cnc3sc(N4CCOCC4)nn3c2=O)cc1N(C)C,-4,1,·,-3,·
Cc1ccc(Cl)cc1Nc1sc(C(=O)c2ccccc2)c(N)c1S(=O)(=O)c1ccccc1,-51*,54*,·,3,·
Cc1ccc(-c2cc(C(=O)NCCc3ccccc3)c3c(-c4ccc(C)cc4)[nH]nc3n2)cc1,39,4,·,-4,·
O=C(c1cccc([N+](=O)[O-])c1)N1CCN(c2ccc(Nc3ccccc3)nn2)CC1,·,-4,·,-2,·
Cc1ccc(NC2=C(Cl)C(=O)OC2OC(=O)c2ccco2)cc1 (stereo not given),-21,4,9,-1,-1
CC(=O)Oc1cccc(/C=C2\C=C(c3ccc(C)cc3)OC2=O)c1,2,7,-2,-6,25
Cc1ccc(S(=O)(=O)c2cn(CC(=O)Nc3cccc(C)c3)c3cc4c(cc3c2=O)OCO4)cc1,-5,4,·,-3,·
SMILES,D1 antagonist,D1 ag,TRPV1 potentiator,D1 PAM,TRPV1 agonist
CCOc1ccc(N2C(=O)C3=C(C(c4ccc(Cl)cc4)=NCCN3)C2c2cccnc2)cc1 (stereo not given),-47*,1,20,-4,-3
COc1ccccc1N(C)S(=O)(=O)c1ccc(Cl)c(C(=O)OCc2c(C)noc2C)c1,-29,31*,-13,-13,11
CC(=O)c1cccc(NC(=O)c2ccc(Cl)c(S(=O)(=O)N3CCOCC3)c2)c1,-2,1,·,-2,·
CCOC(=O)c1ccc(Nc2nc3nonc3nc2Nc2cccc(C)c2C)cc1,-39*,24,·,-3,·
COc1ccc(NC(=O)CSCc2cc(=O)c3cc(Cl)ccc3[nH]2)cc1,9,-1,·,0,·
COc1ccc(OC)c(CNC(=O)NCc2noc3ccc(C)cc23)c1,17,5,·,1,·
CN1CCN(S(=O)(=O)c2ccc(SCCOc3ccc(Cl)cc3)nc2)CC1,-44*,14,-7,-15,?
COc1ccc(OC)c(CCNc2ncnc3onc(-c4ccc(F)cc4)c23)c1,-32*,33*,·,-3,·
COc1ccc(C2/C=C\CN(C(=O)C3CCCC3)[C@H](Cc3ccccc3)C(=O)N2Cc2ccc(F)cc2)cc1 (stereo not given in full),-37*,5,3,9,5
CN(CC(=O)Nc1ccc(F)cc1)C(=O)c1cccc(S(=O)(=O)N2CCN(c3ccc(F)cc3)CC2)c1,-39*,9,0,-2,0
CN1CCN(/N=C/c2nc(-c3ccc(Cl)cc3)n3ccccc23)CC1,-61*,12,11,-7,-1
CC(C)CN1C(=O)c2ccc(C(=O)Nc3ccc(O)cc3C(=O)O)cc2C1=O,-76*,3,-4,-9,1
N#Cc1ccc2c(c1)C[C@]1(CCCCN3C(=O)c4ccccc4C3=O)Oc3c(c(=O)oc4ccccc34)C2O1,7,1,i,-1,i
N#Cc1nc(-c2ccc(OCc3ccccc3)cc2)oc1N1CCC(C(N)=O)CC1,-36*,14,-7,-6,?
COc1ccc(NC(=O)CSC2=NCCN2)cc1,-30*,2,4,-6,3
CC(=O)Nc1cccc(NC(=O)c2cc3ccccc3o2)c1,-9,3,-30,-3,?
COc1ccc(-n2ncc(C(=O)Nc3ccc4c(c3)OCCO4)c2C2CCN(C(=O)OC(C)(C)C)CC2)cc1,2,3,·,0,·
Cc1ccc(S(=O)(=O)NCC(=O)OCc2csc(-c3ccccc3)n2)cc1,4,2,2,-3,9
CCOC(=O)c1c(NC(=O)COC(=O)c2ccccn2)sc(C(=O)N(C)C)c1C,14,1,103*,-4,10
Cc1c(C(=O)NCc2ccc(F)cc2)oc2ccc(S(=O)(=O)N3CCCCC3)cc12,13,1,·,1,·
CCOc1ccc(Sc2cc(C(=O)NCCc3ccc(OC)c(OC)c3)c3ccccc3n2)cc1,3,5,·,-2,·
Cc1cc(C)c2sc(NC(=O)C3=COCCO3)nc2c1,-34*,0,1,13,?
CC1CCCCN1CCCNC(=O)Cn1ncc2c3ccccc3n(Cc3ccccc3)c2c1=O (stereo not given),4,-2,·,-3,·
COc1ccc(-c2noc(CSc3nnc(-c4ccncc4)n3-c3ccc(OC)cc3)n2)cc1,-10,5,·,1,·
CCCCN(C)CCNC(=O)c1nn(-c2ccc(OC)c(Cl)c2)c(=O)c2c1c1ccccc1n2C,-3,0,·,3,·
